Drawing on PubChem BioAssay (NCI), this text covers growth for eight molecules.

Values joined by “and” are separate entries in the source; they are usually repeats but may differ in a detail not shown here. Equal values may be shown once. Compounds without any hit were thinned out: in the full panel of roughly 83,000, 20% have a hit.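 Single-dose data. Exposure time 48 hours. Values below 10 considered active.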 A number with no mark means an inactive call. Active and inactive are the calls of the source.

Test systems include SR leukemia; RPMI-8226 leukemia; OVCAR-8 ovarian; OVCAR-5 ovarian; OVCAR-4 ovarian; SK-OV-3 ovarian; IGROV1 ovarian; OVCAR-3 ovarian; HS 578T breast; NCI/ADR-RES ovarian; T-47D breast; BT-549 breast; MDA-MB-435 melanoma; SW-620 colon; MCF7 breast; HCT-116 colon; HCC-2998 colon; KM12 colon; MDA-MB-468 breast.
Test in all cases: NCI-60 one-dose screen, 48 h (100 = growth as untreated, 0 = no growth, -100 = all killed)
Holding throughout (conditions): 10 µM unless noted

Turning to `Cn1cc(-c2cc3nc(-c4cn(C)c5ncc(Br)cc45)cc(N)n3n2)c2cc(F)ccc21`, the growth in the assay on SR leukemia was -23.7% (active); in the assay on RPMI-8226 leukemia, 32.9%; in the assay on OVCAR-8 ovarian it was 10.5%; in the assay with OVCAR-5 ovarian, 31.8%; with OVCAR-4 ovarian, 3.36% (active); with SK-OV-3 ovarian, 75%. The growth in the assay on IGROV1 ovarian is 19.8%; in the assay on OVCAR-3 ovarian it was 20.3%; in the assay with HS 578T breast, 35%; with NCI/ADR-RES ovarian, 10.5%; with T-47D breast it was 2.75% (active); in the assay on BT-549 breast, 44.9%. Moreover, the growth in the assay on MDA-MB-435 melanoma was 39.8%; in the assay with SW-620 colon it was 26.6%; in the assay on MCF7 breast it was 27%; in the assay on HCT-116 colon, -44.1% (active); with HCC-2998 colon, -14.5% (active); in the assay on KM12 colon, 19.1%. Further, the growth with MDA-MB-468 breast is -47.4% (active).
On to `N#CCc1nnc(NC(=O)c2ccc(-n3c(=O)[nH]c4ccccc4c3=O)cc2)s1`, for which the growth is 93.4% with SR leukemia; 111% in the assay with RPMI-8226 leukemia; 100% in the assay with OVCAR-8 ovarian; 96.7% in the assay with OVCAR-5 ovarian; 106% in the assay with OVCAR-4 ovarian; 106% with SK-OV-3 ovarian. Also, the growth was 105% in the assay on IGROV1 ovarian; 104% with OVCAR-3 ovarian; 87.9% in the assay on HS 578T breast; 104% in the assay on NCI/ADR-RES ovarian; 100% in the assay on T-47D breast; 109% in the assay on BT-549 breast. The growth in the assay on MDA-MB-435 melanoma was 106%; in the assay with SW-620 colon, 104%; in the assay with MCF7 breast, 90.6%; in the assay on HCT-116 colon, 103%; in the assay on HCC-2998 colon, 108%; in the assay on KM12 colon, 121%. Moreover, the growth with MDA-MB-468 breast is 121%.
For the molecule `COc1ccc(SC2c3cc(OC)ccc3Oc3nc(N)c(C#N)c(N)c32)cc1` (configuration not stated), the growth with SR leukemia is 29.5%; with RPMI-8226 leukemia, 56.3%; with OVCAR-8 ovarian, 87%; with OVCAR-5 ovarian it was 123%; in the assay with OVCAR-4 ovarian, 105%; in the assay with SK-OV-3 ovarian it was 113%. The growth in the assay with IGROV1 ovarian was 21.9%; in the assay on OVCAR-3 ovarian, 98.4%; in the assay on HS 578T breast, 81%; in the assay with NCI/ADR-RES ovarian it was 91.1%; in the assay on T-47D breast it was 77.4%; with BT-549 breast it was 24.5%. Further, the growth with MDA-MB-435 melanoma was 87.5%; in the assay on SW-620 colon, 69.5%; in the assay on MCF7 breast it was 49.2%; in the assay with HCT-116 colon, 78%; in the assay with HCC-2998 colon it was 117%; with KM12 colon it was 61.2%. Further, the growth with MDA-MB-468 breast is 98.6%.
For `CCCCCCCCCc1ccc(C(=O)Nc2cc(C)ccc2C(=O)OC)cc1`, the growth in the assay with SR leukemia was 90.1%; with RPMI-8226 leukemia, 81.6%; with OVCAR-8 ovarian, 110%; with OVCAR-5 ovarian, 111%; with OVCAR-4 ovarian it was 94.5%; in the assay on SK-OV-3 ovarian it was 107%. In addition, the growth in the assay on IGROV1 ovarian is 118%; with OVCAR-3 ovarian, 124%; in the assay on HS 578T breast, 106%; in the assay with NCI/ADR-RES ovarian it was 109%; with T-47D breast it was 99.1%; in the assay with BT-549 breast it was 129%. The growth is 105% with MDA-MB-435 melanoma; 99.7% with SW-620 colon; 91.2% with MCF7 breast; 96.7% with HCT-116 colon; 122% in the assay on HCC-2998 colon; 105% in the assay on KM12 colon. Further, in the assay on MDA-MB-468 breast, the growth was 118%.
With `O=C(CSc1nnc(-c2ccc(-c3nc4ccc(Cl)cc4[nH]3)cc2)o1)Nc1ccccc1`, the growth was 10.9% with SR leukemia; 45.6% with RPMI-8226 leukemia; -44.3% (active) in the assay with OVCAR-8 ovarian; 49.9% in the assay on OVCAR-5 ovarian; 37.9% with OVCAR-4 ovarian; 66.3% in the assay on SK-OV-3 ovarian. Also, the growth in the assay with IGROV1 ovarian was 70.8%; in the assay with OVCAR-3 ovarian, 43.4%; in the assay on HS 578T breast, 40.6%; in the assay with NCI/ADR-RES ovarian it was 31.7%; in the assay on T-47D breast, 93.3%; in the assay with BT-549 breast, 80%. The growth in the assay with MDA-MB-435 melanoma was 17.5%; in the assay on SW-620 colon it was 0.173% (active); in the assay with MCF7 breast, 33.3%; in the assay on HCT-116 colon, 5.65% (active); in the assay with HCC-2998 colon it was 98.9%; with KM12 colon, 34.1%. For the same molecule, the growth in the assay on MDA-MB-468 breast is 90.9%.
In the case of `C=CCSc1nnc(-c2c(C)nc3sccn23)o1`, the growth in the assay on SR leukemia was 101%; with RPMI-8226 leukemia it was 86%; with OVCAR-8 ovarian, 98.6%; in the assay on OVCAR-5 ovarian it was 85.8%; with OVCAR-4 ovarian it was 102%; in the assay with SK-OV-3 ovarian it was 98.6%. Besides, the growth is 95.5% in the assay on IGROV1 ovarian; 131% in the assay with OVCAR-3 ovarian; 77.1% with HS 578T breast; 82.7% in the assay with NCI/ADR-RES ovarian; 79.4% with T-47D breast; 65.2% in the assay on BT-549 breast. The growth with MDA-MB-435 melanoma is 101%; in the assay with SW-620 colon, 97%; with MCF7 breast it was 70.8%; in the assay on HCT-116 colon, 94%; in the assay on HCC-2998 colon it was 110%; with KM12 colon, 101%. For the same molecule, the growth with MDA-MB-468 breast is 5.74% (active).
For the molecule `CC(C)(C)c1ccc(OCc2nc3ccccc3n2-c2cccc(N)c2)cc1`, the growth in the assay on SR leukemia is 26.3% and 92.3%; with RPMI-8226 leukemia, 48.3% and 110%; with OVCAR-8 ovarian it was 72.3% and 110%; with OVCAR-5 ovarian, 85.7% and 111%; in the assay on OVCAR-4 ovarian it was 49.6% and 105%; in the assay with SK-OV-3 ovarian, 103% and 107%. For the same molecule, the growth in the assay on IGROV1 ovarian is 65.7% and 108%; in the assay with OVCAR-3 ovarian it was 53.1% and 128%; in the assay on HS 578T breast, 53.9% and 96.3%; in the assay on NCI/ADR-RES ovarian, 50.2% and 101%; in the assay on T-47D breast it was 32.3% and 99.1%; in the assay on BT-549 breast, 73.6% and 115%. Besides, the growth with MDA-MB-435 melanoma is 70.5% and 102%; in the assay with SW-620 colon it was 77% and 116%; in the assay on MCF7 breast, 32% and 92.1%; in the assay on HCT-116 colon it was 56.8% and 104%; in the assay on HCC-2998 colon, 81.9% and 107%; in the assay with KM12 colon, 54.5% and 105%. In the assay with MDA-MB-468 breast, the growth is 69% and 96.4%.
For `N#Cc1c(-c2ccc(F)cc2)nc(SCc2ccc(F)cc2)nc1N1CCNCC1`, the growth with SR leukemia was -2.24% (active); in the assay with RPMI-8226 leukemia, -47.4% (active); in the assay on OVCAR-8 ovarian, -84% (active); in the assay on OVCAR-5 ovarian, 0.484% (active); in the assay with OVCAR-4 ovarian, -8.59% (active); with SK-OV-3 ovarian, 56.7%. For the same molecule, the growth in the assay on IGROV1 ovarian is -27.1% (active); in the assay on OVCAR-3 ovarian, -35.1% (active); with HS 578T breast it was -0.165% (active); in the assay on NCI/ADR-RES ovarian, -39% (active); in the assay with T-47D breast, -66.9% (active); in the assay with BT-549 breast, 82.7%. Besides, the growth is -84.7% (active) in the assay with MDA-MB-435 melanoma; -83.7% (active) in the assay with SW-620 colon; -90.5% (active) with MCF7 breast; -99.3% (active) with HCT-116 colon; -91% (active) with HCC-2998 colon; -81.2% (active) with KM12 colon. The growth in the assay with MDA-MB-468 breast was -72% (active).
